Data: PubChem BioAssay (Tox21)
Inconclusive results are not listed. The source made the active and inactive calls. The call rests on the fitted dose curve; in most records, active means well fitted activation curve with a large enough effect in the repeat runs; inconclusive means weak or mixed curves; inactive means flat fitted curve, though single readings scatter.

Assay: A CellTox Green Cytotoxicity Assay to monitor cytotoxicity in HepG2 cells - 8 hour (AID 1224890); further: nearly all actives have a fitted effect of over 45% in size
Conditions: CellTox Green fluorescence; series mostly up to 76.8 µM; cytotoxicity increase: at the top concentration
Text: National Center for Advancing Translational Sciences [NCATS]
NIH Chemical Genomics Center [NCGC]
U.S. Environmental Protection Agency [EPA]
National Institutes of Environmental Health Sciences [NIEHS]
National Toxicology Program [NTP]
Cell-based models are critical for drug discovery. Determining the natural cytotoxic effects resulting from test compounds is an essential research activity. A CellTox Green Cytotoxicity Assay to monitor cytotoxicity in real time of continues cell culture during 40 hours of the compound treatment was used to screen Tox21 10K library compounds in HepG2 cells. CellTox Green Cytotoxicity Assay is a nonlytic, homogeneous, biofluorescent method to measure cytotoxicity in cell culture after experimental manipulation. The assay system uses a proprietary asymmetric cyanine dye that is excluded from viable cells but preferentially stains the dead cell's DNA. […] Viable cells produce no appreciable increases in fluorescence. Therefore, the fluorescence signal produced by the binding interaction with dead cell DNA is proportional to cytotoxicity.
The mixture of HepG2 cell suspension and reagents were dispensed at 600cells/6 ul/well in 1536-well tissue culture treated black solid bottom plates using a Multidrop dispenser. After the assay plates were incubated at a 37 C/5% CO2 incubator for 5 hours, 23 nL of compounds dissolved in DMSO, positive and negative controls was transferred to the assay plate by a pintool work station. The plates were incubated at 37 C for 40 hours. The fluorescence intensity were measured at 0h, 8h, 16h, 24h, 32h and 40h time points using ViewLux plate reader during compound treatment.
On the % scale 0 is the no-effect control and ±100 the full control effect.

Row | SMILES | cytotoxicity increase
1 | C=C(C)C(=O)OCCN(CC)CC | -5.96% (inactive)
2 | C[C@H](CCC(=O)O)[C@H]1CC[C@H]2[C@@H]3C(=O)C[C@@H]4CC(=O)CC[C@]4(C)[C@H]3CC(=O)[C@]12C | -1.63% [at 35.3 µM] (inactive)
3 | Nc1ccc(S(=O)(=O)Nc2ccc(Cl)nn2)cc1 | 1.37% [at 35.3 µM] (inactive)
4 | COc1cc2c(cc1OC)C(=O)CC2 | -9.57% [at 35.3 µM] (inactive)
5 | O=C(CS(=O)Cc1ccco1)NC/C=C\COc1cc(CN2CCCCC2)ccn1 (stereo not given) | 5.44% [at 35.3 µM] (inactive)
6 | COc1cc(NS(=O)(=O)c2ccc(N)cc2)nc(OC)n1 | 0.745% [at 35.3 µM] (inactive)
7 | Cc1ccccc1N=O | -1.57% (inactive)
8 | CCc1ccc(C=O)cc1 | -2.75% (inactive)
9 | CC[C@H](C)C(=O)O[C@H]1C[C@H](O)C=C2C=C[C@H](C)[C@H](CC[C@@H](O)C[C@@H](O)CC(=O)O)[C@H]21 | -0.0853% (inactive)
10 | CC(C)N(c1ccccc1)C(C)C | 0.688% (inactive)
11 | O=C(OCc1ccccc1)C(=O)OCc1ccccc1 | -7.99% (inactive)
12 | COC(=O)CCc1ccc(OCC(O)CNC(C)C)cc1 (stereo not given) | -0.36% [at 35.3 µM] (inactive)
13 | O=S(=O)(O)CCN1CCN(CCO)CC1 | 1.02% (inactive)
14 | CC1=C(C(=O)O)N2C(=O)[C@@H](NC(=O)[C@H](N)c3ccc(O)cc3)[C@H]2SC1 | -8.6% [at 35.3 µM] (inactive)
15 | O=C(OCC1(COC(=O)c2cccnc2)CCCC(COC(=O)c2cccnc2)(COC(=O)c2cccnc2)C1O)c1cccnc1 | -4.29% [at 35.3 µM] (inactive)
16 | CCOc1cc([N+](=O)[O-])c(OCC)cc1N1CCOCC1 | -11.1% (inactive)
17 | CC(=O)N[C@@H](CCC(=O)O)C(=O)O | -4.28% [at 35.3 µM] (inactive)
18 | CC(CC=O)CCCC(C)(C)O (stereo not given) | -0.19% (inactive)
19 | O=C(OCC(COC(=O)c1cccnc1)(COC(=O)c1cccnc1)COC(=O)c1cccnc1)c1cccnc1 | -0.427% [at 35.3 µM] (inactive)
20 | CCOCCOCCOCC | 4.31% (inactive)

Row | SMILES | cytotoxicity increase
21 | CCC(C=O)CC | 6.12% (inactive)
22 | NS(=O)(=O)c1cc2c(cc1Cl)CN(C1CCCCC1)C2=O | 1.99% [at 35.3 µM] (inactive)
23 | O=C1c2cccc3c2[C@H](CCC3)CN1[C@@H]1CN2CCC1CC2 | 1.82% [at 35.3 µM] (inactive)
24 | COc1ccc2c(c1OC)C(=O)O[C@@H]2[C@H]1c2c(cc3c(c2OC)OCO3)CCN1C | 2.54% [at 35.3 µM] (inactive)
25 | CC(CO)c1ccccc1 (stereo not given) | -9.67% (inactive)
26 | Cc1ccsc1/C=C/C1=NCCCN1C | -0.743% [at 35.3 µM] (inactive)
27 | Cc1cccc(C)c1OCC(C)N (stereo not given) | -0.35% [at 35.3 µM] (inactive)
28 | CCCCCCN | 3.96% (inactive)
29 | CC(C)CC(=O)O | 0.336% (inactive)
30 | COc1cc(N)ccc1C | 0.552% (inactive)
31 | CCCCCCCCC1CCC(=O)O1 (stereo not given) | -1.86% (inactive)
32 | C=C(C)C(=O)OCCOP(=O)(O)OCCOC(=O)C(=C)C | -7.75% (inactive)
33 | CC(S)C(=O)NCC(=O)O (stereo not given) | 2.49% [at 35.3 µM] (inactive)
34 | CC(C)CC(C)CC(C)CC(C)COC(=O)c1ccccc1C(=O)OCC(C)CC(C)CC(C)CC(C)C (stereo not given) | 12.5% (inactive)
35 | O=S(O)(O)=S | 4.07% [at 6.97 µM] (inactive)
36 | CC(=O)NCCCCCC(=O)O | -6.66% [at 35.3 µM] (inactive)
37 | C=C(C)C(=O)OCc1ccccc1 | 0.929% (inactive)
38 | CC(C)(C)c1cc(CCC(=O)NN)cc(C(C)(C)C)c1O | 6.28% (inactive)
39 | c1ccc2nccnc2c1 | -3.13% (inactive)
40 | COc1ccc(C2CNC(=O)C2)cc1OC1CCCC1 (stereo not given) | -3.21% [at 35.3 µM] (inactive)
